# Hits are enriched below; roughly 3% of the tested compounds scored in any of these assays.
# SENP7 block: inhibitors of human SENP7 protease; recombinant SENP7, Z-RLRGG-aminoluciferin luminescence, 40 min; 330,000 tested, 1.5% active; AID 434973; inhibition, % at 5 µM;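 active = inhibition above about 50% at the single test dose, limit read from the data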;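 also: plate controls were DMSO with enzyme for no effect and no enzyme buffer wells for full effect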
# C8 TRAIL sens: sensitizes caspase-8 expressing cells to TRAIL; inhibition (viability loss, TRAIL sensitization), % at 10 µM; NB7+C8 cells + TRAIL, ATPlite viability luminescence; 360,000 tested, 1% active;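 active = compounds causing at least 50% loss of cell viability in the single-dose screen, relative to plate controls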
# SENP6 inh: SENP6 protease inhibition. inhibition, % at 10 µM. Q9GZR1. 330,000 tested, 1.8% active. AID 2599. Recombinant SENP6 catalytic domain, aminoluciferin luminescence;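 active = inhibition above about 50% at the single tested dose, limit read from the data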;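 also: plate controls were DMSO wells with enzyme for no effect and DMSO wells lacking enzyme for full effect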
# SENP8 block-1: inhibitors of human SENP8 protease | 360,000 tested, 0.64% active | recombinant SENP8, Nedd8 substrate fluorescence | Q96LD8 | AID 602440 | inhibition, % at 20 µM; in the data active = inhibition mostly above about 40%, no sharp cut-off; inactive = mostly below about 27%
# Target sequence (Q96LD8 whole entry, looked up): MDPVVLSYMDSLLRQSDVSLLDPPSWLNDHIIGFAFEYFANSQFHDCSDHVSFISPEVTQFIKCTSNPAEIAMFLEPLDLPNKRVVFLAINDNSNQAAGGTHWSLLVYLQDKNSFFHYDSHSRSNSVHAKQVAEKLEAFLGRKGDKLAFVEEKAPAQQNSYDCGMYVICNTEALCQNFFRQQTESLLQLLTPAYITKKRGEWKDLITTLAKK
# SENP8 block-2: blocks the human protease SENP8 | 330,000 tested, 1.2% active | inhibition, % at 10 µM | AID 2540 | purified SENP8, Z-RLRGG-aminoluciferin cleavage, luminescence | Q96LD8; in the data active = inhibition above about 50%
# PPC-1+TRAIL kill: kills PPC-1 cancer cells in the presence of TRAIL; PPC-1 cells + TRAIL, ATPLite viability luminescence; cell killing (% activity), % at 4 µM or 5 µM; 220,000 tested, 0.41% active; AID 1443;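 active = cell killing above 50% in the first pass at 4 µM, then a duplicate retest at 5 µM averaging 50% or more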;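 also: plate controls were cells with TRAIL plus DMSO for no effect and medium-only wells lacking cells for full effect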
# SENP8 conf: human SENP8 inhibition, confirmed; 6,200 tested, 40% active; AID 488912; inhibition, % at 12.5 µM; shares compounds with SENP7 block; Recombinant SENP8, Z-RLRGG-aminoluciferin luminescence, 60 min;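 active = mean inhibition across replicates above about 50%, limit read from the data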
# SENP6 confirm: confirmation of human SENP6 protease inhibitors | shares compounds with SENP7 block | recombinant SENP6, Z-RLRGG-aminoluciferin luminescence | inhibition, % at 12.5 µM | 6,200 tested, 58% active | AID 488915
# SENP7 conf: human SENP7 inhibition, confirmed; 6,200 tested, 69% active; recombinant SENP7, Z-RLRGG-aminoluciferin luminescence, 40 min; inhibition, % at 12.5 µM; shares compounds with SENP7 block
# Casp3 select: inhibits human caspase-3 in SENP selectivity test; shares compounds with SENP7 block; purified caspase-3, Z-DEVD-aminoluciferin luminescence, 60 min; inhibition, % at 12.5 µM; 6,200 tested, 60% active; AID 488918;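 active = mean inhibition above about 50%, limit read from the data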;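 also: plate controls were enzyme with DMSO for no effect and wells without caspase-3 for full effect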
# Target sequence (P42574 28-227 limits assumed): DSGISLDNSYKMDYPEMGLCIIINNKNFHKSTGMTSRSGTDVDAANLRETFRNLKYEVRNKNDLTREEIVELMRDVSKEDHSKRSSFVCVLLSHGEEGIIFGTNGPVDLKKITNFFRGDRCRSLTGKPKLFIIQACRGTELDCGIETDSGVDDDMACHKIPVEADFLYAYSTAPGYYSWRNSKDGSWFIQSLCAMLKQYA
# SENP luc ctr: luminescence interference (SENP counter-screen); shares compounds with SENP7 block; Pre-incubated SENP8/Z-RLRGG-aminoluciferin, luciferase luminescence interference; inhibition, % at 12.5 µM; 6,200 tested, 39% active; AID 488919;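 active = mean inhibition above about 50% when retested at one dose, limit read from the data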;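 also: plate controls were DMSO wells with completed reaction for no effect and substrate without enzyme for full effect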
# The depositor's hits bear a star; i = inactive; / = not tested or not shown.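 The calls were made as follows, unless noted: active = mean inhibition above about 50% in the one-dose retest (limit read from the data); inactive = the rest.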
SMILES,SENP7 block,C8 TRAIL sens,SENP6 inh,SENP8 block-1,SENP8 block-2,PPC-1+TRAIL kill,SENP8 conf,SENP6 confirm,SENP7 conf,Casp3 select,SENP luc ctr
N/C(=N\OC(=O)c1ccccc1[N+](=O)[O-])c1ccccn1,61*,26,54*,-2,42,/,65*,61*,-7,86*,66*
CCCC(=O)Nc1ccccc1NC(=O)c1ccc(OCC)cc1,-1,-2,-3,14,1,12,/,/,/,/,/
O=C(Nc1ccc(NC(=O)C2CC2)nc1)c1ccccn1,52*,40,55*,3,5,2,30,35,61*,70*,23
COc1ccccc1NCC(=O)N/N=C/c1c(O)ccc2ccccc12,-5,12,-15,-50,-9,/,/,/,/,/,/
C=CCN(CC=C)c1cnn(-c2nc3ccccc3[nH]2)c(=O)c1Cl,77*,66*,87*,-226,58*,16,71*,77*,94*,91*,25
COc1ccccc1/C=C/c1nc(C#N)c(N(C)C)o1,30,-3,57*,i,46,/,20,57*,42,53*,10
COc1ccc(OCC(=O)NC2CCCN(Cc3ccc(Cl)cc3)C2)cc1 (stereo not given),11,3,6,3,-7,/,/,/,/,/,/
Cc1ccsc1/C=N/N=C1\C(=O)Nc2ccccc21,-8,-8,-9,19,-11,16,/,/,/,/,/
CCCCN(C(=O)c1cc(S(=O)(=O)N2CCCCC2)ccc1Cl)c1c(N)n(CC(C)C)c(=O)[nH]c1=O,/,1,/,-2,/,/,/,/,/,/,/
C=CCNC(=O)N1CCCC(N2CCN(c3ccccc3OC)CC2)C1 (stereo not given),0,5,-12,-14,4,/,/,/,/,/,/
Cc1ccc2[nH]c(O)c(N=Nc3ccccc3C)c2c1,-6,10,-38,-47,-16,/,/,/,/,/,/
Fc1ccc(NC(=S)Nc2cccc3ccccc23)cc1,22,8,65*,-496,44,/,-6,-6,-8,-5,-4
Cc1csc(NC(=O)c2ccc3nc[nH]c3c2)n1,78*,31,82*,1,69*,/,12,75*,95*,88*,74*
O=[N+]([O-])c1cccc(/C=N/Nc2nccnc2Cl)c1,93*,-2,94*,13,83*,39,91*,91*,100*,97*,83*
COC(=O)C[C@@H]1CC[C@H](NC(=O)Nc2ccc(OC)cc2)[C@@H](CO)O1,/,-4,/,14,/,/,/,/,/,/,/
COc1ccc2oc(C(=O)NCCc3ccccc3)c(C)c2c1,88*,49,90*,-201,84*,/,93*,92*,100*,86*,72*
CCCCNC(=O)[C@H]1N2C(=O)c3c(ccc(OC)c3OC)C2SC1(C)C (stereo not given in full),0,-7,-16,-147,-4,/,/,/,/,/,/
O=C(NCc1cccs1)C1C(=O)Nc2ccccc2C(=O)N1C1CCCC1 (stereo not given),/,6,/,-69,/,/,/,/,/,/,/
O=C(Nc1ccccc1F)c1ccc2snnc2c1,46,-7,51*,2,21,/,28,28,65*,72*,7
Cc1ccc(N=Nc2ccc3ccccc3c2O)cc1,100*,75*,46,16,90*,/,6,7,1,2,7
Oc1c(/C=N/c2ccccn2)sc2ccccc12,95*,-9,98*,-58,95*,2,96*,97*,102*,96*,13
